C diff growth – C. difficile growth inhibitors, primary screen, HTS | growth activity, negative = inhibition, % at 16 µg/mL (by protocol) | AID 1259249, 2017 | Clostridium difficile clinical isolate growth, OD600, 24 h; active compounds read low | 0.25% of 86,000 active;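 active means mean growth activity at or below -80% and every replicate also at or below -80%; inconclusive means mean at or below -80% but some replicate above -80%; inactive means mean growth activity above -80%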;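 further: 0% = DMSO wells and -100% = levofloxacin 16 µg/mL wells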
T cruzi growth-1 – T. cruzi intracellular proliferation inhibitors, primary screen, cell-based, beta-gal Tulahuen parasites, NIH3T3 host, luminescence; T. cruzi beta-gal in NIH3T3, GalScreen luminescence, 90 h; inhibition, % at 8.34 µM; 5.9% of 77,000 active;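 active means mean inhibition above about 93%, with at least 55% of replicates each passing it, limit read from the data, passing the limit was not always enough; inconclusive means only one of those two conditions holds; inactive means neither condition holds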
T cruzi growth-2 – T. cruzi intracellular proliferation inhibitors, confirmation, cell-based, NIH3T3 host, beta-gal parasite, luminescence, cherry-pick | shares compounds with T cruzi growth-1 | T. cruzi beta-gal in NIH3T3, GalScreen luminescence, 90 h | inhibition, % at 8.35 µM | 72% of 5,600 active | AID 651739, 2012;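 active means mean replicate inhibition above about 95% and at least 55% of replicates individually reaching it, limit read from the data; inconclusive means only one of the two criteria is met; inactive means neither criterion is met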
T cruzi growth-3 – inhibitors of intracellular T. cruzi replication, confirmation, NIH3T3 host cells, beta-gal parasites, cherry-pick, set 2 | shares compounds with T cruzi growth-1 | T. cruzi beta-gal in NIH3T3, GalScreen luminescence, 90 h | inhibition, % at 2.09 µM | 21% of 5,600 active;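 active means mean inhibition above about 95%, with at least 55% of replicates also reaching it, limit read from the data; inconclusive means meets just one of the two conditions; inactive means meets neither condition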;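 further: plate controls were neutral control median for no effect and positive control median for full effect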
3T3 cytotox – cytotoxicity in mouse NIH/3T3 fibroblasts, confirmation, cytotoxicity control for T. cruzi proliferation inhibitor project, cell-based, cherry-pick, single point; shares compounds with T cruzi growth-1; NIH/3T3 viability, CellTiter-Glo ATP luminescence, 90 h; cytotoxicity (signal decrease), % at 8.35 µM; 14% of 5,600 active; AID 651742, 2012;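 active means mean signal decrease across replicates above about 35% based on untreated-well scatter, with enough replicates individually passing, limit read from the data; inconclusive means no rule stated though some were filed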;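 further: 0% = median of neutral control wells and 100% = median of positive control wells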
NIH3T3 tox 2 – NIH/3T3 fibroblast cytotoxicity, confirmation, cytotoxicity control, cell-based, cherry-pick, single point, set 2; shares compounds with T cruzi growth-1; NIH/3T3 viability, CellTiter-Glo ATP luminescence, 90 h; inhibition, % at 24.9 µM; 56% of 5,600 active;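 active means mean loss of cell viability signal at or above a set limit, and enough replicates individually reaching it; inconclusive means meets only the mean limit or only the replicate share; inactive means meets neither condition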;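 further: 0% = median of neutral control wells and 100% = median of positive control wells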
Active calls of the source: *; ? = inconclusive; / = not tested or not shown. The full list was thinned out, with hits kept by preference.

SMILES | C diff growth | T cruzi growth-1 | T cruzi growth-2 | T cruzi growth-3 | 3T3 cytotox | NIH3T3 tox 2
N#C[C@@H]1[C@H](c2ccc(C3=CCCCC3)cc2)[C@H](CO)N1C(=O)c1ccccn1 | 7 | 101* | 100* | 105* | 16 | 15
C[C@@H]1CCCCO[C@H](CN(C)CC2CCCCC2)[C@H](C)CN([C@@H](C)CO)C(=O)c2cc(NC(=O)Nc3ccc(C(F)(F)F)cc3)ccc2O1 | -103* | ? | 97* | 110* | 121* | 104*
C[C@@H]1CCCCO[C@H](CN(C)C(=O)Nc2ccc(F)cc2)[C@@H](C)CN([C@@H](C)CO)C(=O)c2cc(NS(C)(=O)=O)ccc2O1 | 6 | 37 | / | / | / | /
COc1cccc(-c2ccc3c(c2)[C@H]2[C@H](CCN2C(=O)Cc2ccncc2)[C@H](CO)N3)c1 | / | 104* | 95 | 62 | 4 | 15
CCS(=O)(=O)N1CCCCN2[C@H](CO)[C@@H](c3ccc(C#Cc4ccccc4OC)cc3)[C@H]2C1 | -2 | 122* | 101* | 51 | 45* | 85*
C[C@@H](NC(=O)[C@H]1[C@H](CO)[C@H]2Cn3c(cccc3=O)[C@@H]1N2C(=O)C1CC1)c1ccccc1 | -3 | 103* | 30 | 12 | 11 | 3
C[C@H]1CN([C@@H](C)CO)C(=O)Cc2cc(NS(=O)(=O)c3ccc(F)cc3)ccc2O[C@H]1CN(C)CC1CC1 | -1 | / | / | / | / | /
COc1ccccc1CN1[C@@H]2CNC[C@H]1C2c1ccc(/C=C/c2ccccc2)cc1 (stereo partly specified) | 6 | / | / | / | / | /
N#C[C@@H]1[C@@H](c2ccc(C3=CCCCC3)cc2)[C@H](CO)N1C(=O)c1ccccn1 | 3 | 67 | / | / | / | /
C/C=C/c1ccc2c(c1)O[C@H](CN(C)C(=O)c1ccc3c(c1)OCO3)[C@H](C)CN([C@@H](C)CO)S2(=O)=O | -4 | 77 | / | / | / | /
C[C@@H](NC(=O)C[C@H]1C=C[C@@H](NC(=O)C2CCOCC2)[C@@H](CO)O1)c1ccccc1 | 1 | 2 | / | / | / | /
N#C[C@@H]1[C@@H](c2ccc(C#CC3CCCC3)cc2)[C@H](CO)N1S(=O)(=O)c1ccccc1 | -19 | 97* | 95* | 107* | 21 | 105*
Cc1noc(C)c1S(=O)(=O)N(C)C[C@@H]1OCCCC[C@@H](C)Oc2ccc(NC(=O)Nc3ccccc3)cc2C(=O)N([C@H](C)CO)C[C@H]1C | 14 | / | / | / | / | /
C[C@@H]1CN([C@@H](C)CO)C(=O)Cc2cc(NC(=O)C3CC3)ccc2O[C@H]1CN(C)Cc1ccc(Cl)c(Cl)c1 | 33 | 124* | 98* | 33 | 40* | 106*
C[C@H]1CN([C@@H](C)CO)C(=O)Cc2cc(NC(=O)CCCCCC(=O)Nc3ccccc3N)ccc2O[C@H]1CN(C)Cc1ccc2c(c1)OCO2 | -1 | ? | 89 | 16 | 0 | 19
N#C[C@H]1[C@@H](c2ccc(C#CC3CCCCC3)cc2)[C@H](CO)N1S(=O)(=O)c1ccccc1 | -19 | 82 | / | / | / | /
CCS(=O)(=O)N1[C@H](C#N)[C@H](c2ccc(C#CC(C)C)cc2)[C@@H]1CO | -1 | 48 | / | / | / | /
C[C@@H]1CN([C@@H](C)CO)C(=O)c2cc(NS(=O)(=O)c3ccc(Cl)cc3)ccc2O[C@@H](C)CCCCO[C@@H]1CN(C)S(=O)(=O)c1cccs1 | 9 | 95 | / | / | / | /
COc1ccc(CN(C)C[C@H]2OCCCC[C@@H](C)Oc3ccc(NS(=O)(=O)c4ccc(Cl)cc4)cc3C(=O)N([C@H](C)CO)C[C@@H]2C)cc1 | 2 | 44 | / | / | / | /
CCCC#Cc1ccc([C@@H]2[C@H](C#N)N(C(=O)CN3CCOCC3)[C@H]2CO)cc1 | 4 | 99* | 90 | 51 | -5 | 13
CN1CCCCN2[C@H](CO)[C@@H](c3ccc(-c4cccnc4)cc3)[C@@H]2C1 | -8 | 68 | / | / | / | /
C[C@@H]1CN([C@@H](C)CO)C(=O)c2cc(NS(=O)(=O)c3ccc(F)cc3)ccc2O[C@@H](C)CCCCO[C@@H]1CN(C)S(=O)(=O)c1cccs1 | -2 | 97* | 108* | 2 | -27 | -11
CO[C@@H]1CN(C)C(=O)c2cc(NC(C)=O)ccc2OC[C@H](C)N(C(=O)c2ccc(F)cc2)C[C@H]1C | / | -207 | / | / | / | /
C[C@@H]1CN([C@H](C)CO)C(=O)c2cc(NC(=O)Nc3ccc(C(F)(F)F)cc3)ccc2O[C@@H](C)CCCCO[C@H]1CN(C)C(=O)Nc1ccc(C(F)(F)F)cc1 | 7 | 90 | / | / | / | /
N#C[C@@H]1[C@@H](c2ccccc2)[C@H](CO)N1S(=O)(=O)c1ccc(F)cc1 | -3 | 50 | / | / | / | /
SMILES | C diff growth | T cruzi growth-1 | T cruzi growth-2 | T cruzi growth-3 | 3T3 cytotox | NIH3T3 tox 2
N#C[C@H]1[C@H](c2ccc(C#CCC3CCCC3)cc2)[C@@H](CO)N1C(=O)CN1CCOCC1 | -4 | 83 | / | / | / | /
CN(C)C(=O)c1cccc(-c2ccc([C@@H]3[C@H]4CN(C(=O)C5CCC5)CC(=O)N4[C@H]3CO)cc2)c1 | -1 | / | / | / | / | /
C[C@@H]1CN([C@H](C)CO)C(=O)c2cc(NC(=O)Nc3ccc4c(c3)OCO4)ccc2O[C@@H](C)CCCCO[C@@H]1CN(C)S(=O)(=O)c1cccs1 | 10 | 64 | / | / | / | /
CCCN(C)C[C@@H]1Oc2cc(C#Cc3cccc(F)c3)ccc2S(=O)(=O)N([C@@H](C)CO)C[C@H]1C | -5 | 116* | 110* | 10 | 4 | 104*
COc1ccc(-c2ccc3n(c2=O)C[C@H]2[C@H](CO)[C@@H](C(=O)NC4CCC4)N(S(C)(=O)=O)[C@@H]32)cc1 | -1 | 19 | / | / | / | /
N#Cc1cccc(-c2ccc([C@H]3[C@@H](CO)N4CCCCN(C(=O)Nc5ccccc5)C[C@@H]34)cc2)c1 | 7 | 111* | 108* | 71 | 21 | 16
C[C@H]1CN([C@@H](C)CO)C(=O)Cc2cc(NC(=O)C3CC3)ccc2O[C@@H]1CN(C)Cc1ccc(Cl)c(Cl)c1 | 2 | 60 | / | / | / | /
OC[C@@H]1[C@H](c2ccc(-c3cccnc3)cc2)[C@H]2CN(Cc3ccccn3)CCCCN12 | -5 | 109* | 97* | 75 | 4 | 6

Source: PubChem
